Laboratory results from PubChem BioAssay AID1159580 (chemical genetic matrix, 2015).
The campaign covered roughly 5,500 compounds. About 2,000 (36%) were called active. Inconclusive results (about 18%) are left out. Cut-off read from the data, not from the text of the source: active = normalized growth mostly below about 0.91 (no sharp cut-off); inconclusive = no clear call, values can overlap the other calls; inactive = mostly above about 0.92. Some of the results follow.

Test: chemical genetic growth profiling, strain panel (AID 1159580);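 note: tested at 20 µM; growth read once vehicle control cultures reached saturation at 30 °C; 1 = growth at the plate median or of vehicle wells; lower values mean less growth of the strain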
Settings: S. cerevisiae deletion strains, growth OD

Measured: normalized growth

CN1CCC2(CCN3CCc4c(oc5ccccc45)C3C2)N(C)C1=O (stereo not drawn)
inactive: locus YAL013W, strain DEP1, hits give low values 1.02 | locus YAL040C, strain CLN3, hits give low values 1 | locus YCL061C, strain MRC1 (second series), hits give low values 1 | locus YDR150W, strain NUM1, hits give low values 0.996 | locus YDR363W, strain ESC2, hits give low values 1.02 | locus YER002W, strain NOP16, hits give low values 1.01 | locus YMR263W, strain SAP30, hits give low values 1 | locus YNL153C, strain GIM3, hits give low values 1 | locus YNL175C, strain NOP13, hits give low values 1 | locus YNL197C, strain WHI3, hits give low values 1.01 | locus YNL224C, strain SQS1, hits give low values 1.01 | locus YOR083W, strain WHI5 (second series), hits give low values 1.02 | locus YPL055C, strain LGE1, hits give low values 1
